# Reference: article PMC7862700, “An all-to-all approach to the identification of sequence-specific readers for epigenetic DNA modifications on cytosine”
# What was measured:
# Assay in all cases: DAPPL (digital affinity profiling via proximity ligation, sequencing); 10 mM Tris-HCl pH 7.5, 50 mM NaCl, 1 mM DTT, 4% glycerol, room temperature, 30 min; GST-TFs on glutathione beads, 16-mer random dsDNA library, 0.1% formaldehyde crosslink after washing; high values mean tight binding
# FLI1 = molecular target: T1, FLI1 (Homo sapiens, UniProt Q01543 1-452); conditions: protein: recombinant; tags: N-terminal GST; dsDNA, one strand shown
# T1 sequence: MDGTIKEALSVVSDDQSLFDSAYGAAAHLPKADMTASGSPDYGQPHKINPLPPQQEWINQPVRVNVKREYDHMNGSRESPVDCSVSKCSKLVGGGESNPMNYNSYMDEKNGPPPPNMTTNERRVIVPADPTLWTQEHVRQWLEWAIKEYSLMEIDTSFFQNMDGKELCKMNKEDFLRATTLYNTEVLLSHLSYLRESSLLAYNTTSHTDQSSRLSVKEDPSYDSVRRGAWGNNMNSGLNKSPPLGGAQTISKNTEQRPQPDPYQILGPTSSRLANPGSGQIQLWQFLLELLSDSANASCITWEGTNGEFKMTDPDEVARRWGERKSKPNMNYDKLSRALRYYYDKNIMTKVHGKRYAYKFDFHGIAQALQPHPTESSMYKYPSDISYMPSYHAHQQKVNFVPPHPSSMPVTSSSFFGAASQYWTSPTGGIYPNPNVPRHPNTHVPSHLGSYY
# Method in brief: (§1)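 Human transcription factors fused to GST were expressed in yeast, captured on glutathione beads, given DNA barcodes and pooled with a GST-only negative control. Pools were incubated with 200 nmole of a 16-mer random double-stranded DNA library in Tris/NaCl/DTT/glycerol buffer at room temperature for 30 min. They were then washed, crosslinked with 0.1% formaldehyde, proximity-ligated (BsaI/T4 ligase, 1 h, 37 °C), PCR-amplified and sequenced on an Illumina NextSeq500. Binding signal is each 6-mer's read frequency for a factor divided by its frequency for the GST control.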
# ELK1 = molecular target: T2, ELK1 (Homo sapiens, UniProt P19419 1-428); conditions: protein: recombinant; tags: N-terminal GST; dsDNA, one strand shown
# T2 sequence: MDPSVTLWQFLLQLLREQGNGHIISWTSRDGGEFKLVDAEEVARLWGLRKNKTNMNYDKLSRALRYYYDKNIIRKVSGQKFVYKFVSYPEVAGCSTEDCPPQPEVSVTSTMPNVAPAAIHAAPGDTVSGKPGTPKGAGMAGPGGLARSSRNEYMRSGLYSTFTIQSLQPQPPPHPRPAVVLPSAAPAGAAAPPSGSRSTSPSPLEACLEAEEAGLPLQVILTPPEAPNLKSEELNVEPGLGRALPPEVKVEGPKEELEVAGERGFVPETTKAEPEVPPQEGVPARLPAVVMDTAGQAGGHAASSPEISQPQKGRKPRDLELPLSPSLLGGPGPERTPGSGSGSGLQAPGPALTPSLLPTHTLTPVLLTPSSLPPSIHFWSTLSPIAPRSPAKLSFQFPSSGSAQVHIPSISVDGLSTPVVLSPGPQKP
# Method in brief: as §1
# GABPA = molecular target: T3, GABPA (Homo sapiens, UniProt Q06546 1-454); conditions: protein: recombinant; tags: N-terminal GST; dsDNA, one strand shown
# T3 sequence: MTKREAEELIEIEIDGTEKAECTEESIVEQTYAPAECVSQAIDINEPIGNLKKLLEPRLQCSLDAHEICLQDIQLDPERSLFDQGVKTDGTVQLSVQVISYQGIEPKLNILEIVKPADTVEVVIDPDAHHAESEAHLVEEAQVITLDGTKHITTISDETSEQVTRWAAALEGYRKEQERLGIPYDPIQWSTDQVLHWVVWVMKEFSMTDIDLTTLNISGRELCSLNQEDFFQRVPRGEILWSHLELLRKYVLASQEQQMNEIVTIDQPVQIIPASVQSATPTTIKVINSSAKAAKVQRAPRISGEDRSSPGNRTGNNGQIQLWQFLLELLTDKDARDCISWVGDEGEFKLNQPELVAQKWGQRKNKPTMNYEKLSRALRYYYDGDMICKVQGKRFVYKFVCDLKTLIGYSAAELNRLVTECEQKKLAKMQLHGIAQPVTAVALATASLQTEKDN
# Method in brief: as §1
# ERG = molecular target: T4, ERG (Homo sapiens, UniProt P11308 1-479); conditions: protein: recombinant; tags: N-terminal GST; dsDNA, one strand shown
# T4 sequence: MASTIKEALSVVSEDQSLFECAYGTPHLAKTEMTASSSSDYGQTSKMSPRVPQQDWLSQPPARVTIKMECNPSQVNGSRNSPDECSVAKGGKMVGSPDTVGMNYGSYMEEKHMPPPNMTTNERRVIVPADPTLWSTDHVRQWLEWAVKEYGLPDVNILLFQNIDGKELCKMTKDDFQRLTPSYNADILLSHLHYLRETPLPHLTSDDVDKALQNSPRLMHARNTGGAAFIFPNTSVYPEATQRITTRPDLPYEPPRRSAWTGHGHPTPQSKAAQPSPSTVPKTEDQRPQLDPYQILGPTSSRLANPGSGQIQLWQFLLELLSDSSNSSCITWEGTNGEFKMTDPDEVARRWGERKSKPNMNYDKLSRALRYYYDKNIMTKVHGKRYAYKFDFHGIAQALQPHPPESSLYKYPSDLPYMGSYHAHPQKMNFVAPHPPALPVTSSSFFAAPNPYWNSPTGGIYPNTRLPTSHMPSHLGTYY
# Method in brief: as §1
# ELF1 = ELF1 (Homo sapiens, UniProt P32519 1-619); conditions: protein: recombinant; tags: N-terminal GST; dsDNA, one strand shown
# ELF1, sequence (P32519 whole entry): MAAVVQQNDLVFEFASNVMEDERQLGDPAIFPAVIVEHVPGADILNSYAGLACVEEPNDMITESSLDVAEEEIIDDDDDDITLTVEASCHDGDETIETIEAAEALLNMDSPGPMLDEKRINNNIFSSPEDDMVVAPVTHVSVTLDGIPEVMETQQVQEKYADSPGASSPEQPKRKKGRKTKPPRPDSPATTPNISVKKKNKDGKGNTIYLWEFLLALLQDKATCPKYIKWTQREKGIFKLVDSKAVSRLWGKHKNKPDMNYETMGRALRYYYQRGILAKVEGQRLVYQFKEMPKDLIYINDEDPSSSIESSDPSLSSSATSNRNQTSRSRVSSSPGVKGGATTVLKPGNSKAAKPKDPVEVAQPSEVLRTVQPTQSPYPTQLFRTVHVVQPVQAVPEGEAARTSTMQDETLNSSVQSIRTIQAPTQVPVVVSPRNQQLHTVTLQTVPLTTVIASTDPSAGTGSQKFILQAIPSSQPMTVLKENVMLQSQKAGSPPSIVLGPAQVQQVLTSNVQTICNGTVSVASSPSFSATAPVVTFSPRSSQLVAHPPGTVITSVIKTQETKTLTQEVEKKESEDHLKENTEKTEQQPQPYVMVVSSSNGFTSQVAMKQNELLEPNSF
# Method in brief: as §1
# EHF = molecular target: T5, EHF (Homo sapiens, UniProt Q9NZC4 1-300); conditions: protein: recombinant; tags: N-terminal GST; dsDNA, one strand shown
# T5 sequence: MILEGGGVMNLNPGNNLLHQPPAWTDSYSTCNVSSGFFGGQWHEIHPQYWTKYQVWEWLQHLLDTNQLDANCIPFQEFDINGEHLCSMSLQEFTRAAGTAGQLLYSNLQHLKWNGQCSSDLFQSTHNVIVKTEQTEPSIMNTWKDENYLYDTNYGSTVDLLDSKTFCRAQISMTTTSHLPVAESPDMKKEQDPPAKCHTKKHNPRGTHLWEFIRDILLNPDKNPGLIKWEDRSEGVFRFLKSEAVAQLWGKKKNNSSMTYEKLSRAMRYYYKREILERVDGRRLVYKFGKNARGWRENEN
# Method in brief: as §1
# SPI1 = SPI1 (Homo sapiens, UniProt P17947 1-270); conditions: protein: recombinant; tags: N-terminal GST; dsDNA, one strand shown
# Method in brief: as §1
# SPIB = SPIB (Homo sapiens, UniProt Q01892 1-262); conditions: protein: recombinant; tags: N-terminal GST; dsDNA, one strand shown
# SPIB, sequence (Q01892 whole entry): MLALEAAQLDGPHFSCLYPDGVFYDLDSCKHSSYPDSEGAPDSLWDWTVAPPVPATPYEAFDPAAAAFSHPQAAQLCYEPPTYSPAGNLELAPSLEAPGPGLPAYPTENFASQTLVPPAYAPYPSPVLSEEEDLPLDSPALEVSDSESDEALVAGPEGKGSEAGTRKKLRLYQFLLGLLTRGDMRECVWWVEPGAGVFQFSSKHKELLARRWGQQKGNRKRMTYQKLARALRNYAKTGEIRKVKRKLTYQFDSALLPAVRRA
# Method in brief: as §1
# ELK3 = molecular target: T6, ELK3 (Homo sapiens, UniProt P41970 1-407); conditions: protein: recombinant; tags: N-terminal GST; dsDNA, one strand shown
# T6 sequence: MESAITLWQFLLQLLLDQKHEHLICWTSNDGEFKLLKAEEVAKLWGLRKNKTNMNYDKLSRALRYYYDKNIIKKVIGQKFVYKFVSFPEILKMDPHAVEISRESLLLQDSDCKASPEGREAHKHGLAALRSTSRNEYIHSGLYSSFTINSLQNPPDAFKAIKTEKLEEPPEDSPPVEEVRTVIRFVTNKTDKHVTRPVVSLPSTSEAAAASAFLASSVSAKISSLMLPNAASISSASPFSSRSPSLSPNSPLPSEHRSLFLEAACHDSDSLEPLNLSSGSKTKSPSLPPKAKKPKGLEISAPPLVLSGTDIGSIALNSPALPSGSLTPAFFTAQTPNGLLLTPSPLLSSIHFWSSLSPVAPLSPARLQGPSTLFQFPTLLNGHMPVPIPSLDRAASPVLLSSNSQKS
# Method in brief: as §1
# FEV = molecular target: T7, FEV (Homo sapiens, UniProt Q99581 1-238); conditions: protein: recombinant; tags: N-terminal GST; dsDNA, one strand shown
# T7 sequence: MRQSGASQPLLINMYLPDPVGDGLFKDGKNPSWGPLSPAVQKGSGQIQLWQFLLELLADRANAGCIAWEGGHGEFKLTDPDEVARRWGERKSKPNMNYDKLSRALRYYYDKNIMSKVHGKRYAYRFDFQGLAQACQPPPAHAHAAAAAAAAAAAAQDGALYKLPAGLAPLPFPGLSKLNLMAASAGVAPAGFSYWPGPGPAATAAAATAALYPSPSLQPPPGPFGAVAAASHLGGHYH
# Method in brief: as §1
# ETV5 = ETV5 (Homo sapiens, UniProt P41161 1-510); conditions: protein: recombinant; tags: N-terminal GST; dsDNA, one strand shown
# ETV5, sequence (P41161 whole entry): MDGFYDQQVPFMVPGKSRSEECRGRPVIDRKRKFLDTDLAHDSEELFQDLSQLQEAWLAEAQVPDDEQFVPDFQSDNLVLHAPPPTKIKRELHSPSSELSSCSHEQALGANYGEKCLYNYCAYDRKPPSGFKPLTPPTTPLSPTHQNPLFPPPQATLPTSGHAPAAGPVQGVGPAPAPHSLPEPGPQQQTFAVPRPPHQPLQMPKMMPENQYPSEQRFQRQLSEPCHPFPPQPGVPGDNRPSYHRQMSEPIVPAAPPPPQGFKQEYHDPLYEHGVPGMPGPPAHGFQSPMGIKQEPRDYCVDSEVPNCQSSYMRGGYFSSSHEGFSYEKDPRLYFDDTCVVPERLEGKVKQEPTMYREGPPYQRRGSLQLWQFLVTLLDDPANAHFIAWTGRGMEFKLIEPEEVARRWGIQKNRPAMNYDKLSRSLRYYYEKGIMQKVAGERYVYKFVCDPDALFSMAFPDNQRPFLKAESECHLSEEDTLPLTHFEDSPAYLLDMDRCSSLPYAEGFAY
# Method in brief: as §1
# HSF1 = HSF1 (Homo sapiens, UniProt Q00613 1-529); conditions: protein: recombinant; tags: N-terminal GST; chain copies: 3; dsDNA, one strand shown
# HSF1, sequence (Q00613 whole entry): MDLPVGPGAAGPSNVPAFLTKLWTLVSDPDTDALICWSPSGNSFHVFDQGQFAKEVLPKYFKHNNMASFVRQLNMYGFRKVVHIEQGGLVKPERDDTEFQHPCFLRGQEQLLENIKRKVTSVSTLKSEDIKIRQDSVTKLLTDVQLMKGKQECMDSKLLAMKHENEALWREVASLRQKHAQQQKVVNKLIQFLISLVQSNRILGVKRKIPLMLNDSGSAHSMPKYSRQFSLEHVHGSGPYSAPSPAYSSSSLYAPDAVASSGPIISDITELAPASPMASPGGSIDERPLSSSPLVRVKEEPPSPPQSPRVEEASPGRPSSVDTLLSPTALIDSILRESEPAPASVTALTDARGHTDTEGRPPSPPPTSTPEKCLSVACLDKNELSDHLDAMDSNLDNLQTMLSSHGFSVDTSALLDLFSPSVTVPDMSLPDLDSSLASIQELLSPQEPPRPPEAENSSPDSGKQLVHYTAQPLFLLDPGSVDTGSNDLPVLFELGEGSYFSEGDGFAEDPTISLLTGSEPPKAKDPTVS
# Method in brief: as §1
# SPIC = molecular target: T8, SPIC (Homo sapiens, UniProt Q8N5J4 1-248); conditions: protein: recombinant; tags: N-terminal GST; dsDNA, one strand shown
# T8 sequence: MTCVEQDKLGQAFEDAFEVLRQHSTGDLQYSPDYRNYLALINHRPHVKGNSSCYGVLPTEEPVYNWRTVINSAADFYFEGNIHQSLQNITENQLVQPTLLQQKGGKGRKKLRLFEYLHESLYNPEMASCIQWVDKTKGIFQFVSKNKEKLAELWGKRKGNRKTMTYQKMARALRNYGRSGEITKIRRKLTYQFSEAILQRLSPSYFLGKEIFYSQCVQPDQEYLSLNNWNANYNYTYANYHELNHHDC
# Method in brief: as §1
# ELF4 = ELF4 (Homo sapiens, UniProt Q99607 1-663); conditions: protein: recombinant; tags: N-terminal GST; dsDNA, one strand shown
# ELF4, sequence (Q99607 whole entry): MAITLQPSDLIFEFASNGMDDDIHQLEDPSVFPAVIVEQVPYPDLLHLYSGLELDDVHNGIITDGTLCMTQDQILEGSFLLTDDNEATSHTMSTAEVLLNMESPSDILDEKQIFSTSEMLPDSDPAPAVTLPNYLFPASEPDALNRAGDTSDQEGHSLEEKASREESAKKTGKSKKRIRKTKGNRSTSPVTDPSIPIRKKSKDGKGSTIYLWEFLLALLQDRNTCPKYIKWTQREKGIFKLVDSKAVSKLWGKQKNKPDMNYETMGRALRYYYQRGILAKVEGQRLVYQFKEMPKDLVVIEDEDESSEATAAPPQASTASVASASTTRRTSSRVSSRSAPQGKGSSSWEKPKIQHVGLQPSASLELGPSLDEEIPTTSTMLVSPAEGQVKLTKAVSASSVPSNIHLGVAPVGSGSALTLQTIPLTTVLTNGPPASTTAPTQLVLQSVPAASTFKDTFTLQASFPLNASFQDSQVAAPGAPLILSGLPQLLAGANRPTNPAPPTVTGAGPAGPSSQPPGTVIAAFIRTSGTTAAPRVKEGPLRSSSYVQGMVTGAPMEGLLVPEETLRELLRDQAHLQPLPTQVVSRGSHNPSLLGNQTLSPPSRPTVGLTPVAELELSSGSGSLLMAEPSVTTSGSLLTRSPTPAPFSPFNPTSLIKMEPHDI
# Method in brief: as §1
# ELK4 = molecular target: T9, ELK4 (Homo sapiens, UniProt P28324-2 1-405); conditions: protein: recombinant; tags: N-terminal GST; dsDNA, one strand shown
# T9 sequence: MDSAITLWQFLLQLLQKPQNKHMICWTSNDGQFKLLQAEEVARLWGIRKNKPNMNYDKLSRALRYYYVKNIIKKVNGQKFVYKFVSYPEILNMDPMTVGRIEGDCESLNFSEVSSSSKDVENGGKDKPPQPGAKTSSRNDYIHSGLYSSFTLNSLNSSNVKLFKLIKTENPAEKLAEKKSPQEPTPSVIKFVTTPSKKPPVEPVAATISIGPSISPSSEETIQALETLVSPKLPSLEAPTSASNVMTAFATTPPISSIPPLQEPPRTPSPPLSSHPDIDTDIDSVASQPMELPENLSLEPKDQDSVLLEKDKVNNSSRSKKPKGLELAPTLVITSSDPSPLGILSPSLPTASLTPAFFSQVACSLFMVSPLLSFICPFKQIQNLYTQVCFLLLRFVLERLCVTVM
# Method in brief: as §1
# ETV2 = molecular target: T10, ETV2 (Homo sapiens, UniProt O00321 1-342); conditions: protein: recombinant; tags: N-terminal GST; dsDNA, one strand shown
# T10 sequence: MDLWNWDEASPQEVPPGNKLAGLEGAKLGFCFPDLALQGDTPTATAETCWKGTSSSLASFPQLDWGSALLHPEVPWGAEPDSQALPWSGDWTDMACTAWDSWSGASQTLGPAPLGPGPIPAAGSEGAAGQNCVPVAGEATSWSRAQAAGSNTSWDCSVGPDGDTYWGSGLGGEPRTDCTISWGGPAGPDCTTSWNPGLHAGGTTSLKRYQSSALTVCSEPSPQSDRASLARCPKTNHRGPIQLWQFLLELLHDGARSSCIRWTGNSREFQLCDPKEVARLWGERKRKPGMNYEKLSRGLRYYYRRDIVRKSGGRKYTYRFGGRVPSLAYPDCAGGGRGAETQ
# Method in brief: as §1
# ELF3 = molecular target: T11, ELF3 (Homo sapiens, UniProt P78545 1-371); conditions: protein: recombinant; tags: N-terminal GST; dsDNA, one strand shown
# T11 sequence: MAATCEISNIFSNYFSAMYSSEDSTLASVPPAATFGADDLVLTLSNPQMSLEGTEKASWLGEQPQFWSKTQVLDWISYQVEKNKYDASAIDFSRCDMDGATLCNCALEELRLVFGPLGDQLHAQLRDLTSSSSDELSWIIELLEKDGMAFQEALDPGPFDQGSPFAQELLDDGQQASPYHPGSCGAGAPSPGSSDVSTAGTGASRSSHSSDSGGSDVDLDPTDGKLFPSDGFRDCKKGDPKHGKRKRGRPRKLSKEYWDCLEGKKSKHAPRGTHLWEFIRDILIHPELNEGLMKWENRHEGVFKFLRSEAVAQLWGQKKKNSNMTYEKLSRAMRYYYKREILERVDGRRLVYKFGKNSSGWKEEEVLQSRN
# Method in brief: as §1
# CRX = CRX (Homo sapiens, UniProt O43186 1-299); conditions: protein: recombinant; tags: N-terminal GST; dsDNA, one strand shown
# CRX, sequence (O43186 whole entry): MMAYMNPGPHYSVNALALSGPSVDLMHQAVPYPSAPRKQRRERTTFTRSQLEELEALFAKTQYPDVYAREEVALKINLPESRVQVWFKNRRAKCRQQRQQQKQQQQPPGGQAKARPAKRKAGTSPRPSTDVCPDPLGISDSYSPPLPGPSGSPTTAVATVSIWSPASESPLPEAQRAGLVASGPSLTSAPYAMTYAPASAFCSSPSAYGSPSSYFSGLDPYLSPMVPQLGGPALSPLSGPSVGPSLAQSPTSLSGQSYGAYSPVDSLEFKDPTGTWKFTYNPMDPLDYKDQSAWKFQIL
# Method in brief: as §1
# ETV1 = ETV1 (Homo sapiens, UniProt P50549 1-477); conditions: protein: recombinant; tags: N-terminal GST; dsDNA, one strand shown
# ETV1, sequence (P50549 whole entry): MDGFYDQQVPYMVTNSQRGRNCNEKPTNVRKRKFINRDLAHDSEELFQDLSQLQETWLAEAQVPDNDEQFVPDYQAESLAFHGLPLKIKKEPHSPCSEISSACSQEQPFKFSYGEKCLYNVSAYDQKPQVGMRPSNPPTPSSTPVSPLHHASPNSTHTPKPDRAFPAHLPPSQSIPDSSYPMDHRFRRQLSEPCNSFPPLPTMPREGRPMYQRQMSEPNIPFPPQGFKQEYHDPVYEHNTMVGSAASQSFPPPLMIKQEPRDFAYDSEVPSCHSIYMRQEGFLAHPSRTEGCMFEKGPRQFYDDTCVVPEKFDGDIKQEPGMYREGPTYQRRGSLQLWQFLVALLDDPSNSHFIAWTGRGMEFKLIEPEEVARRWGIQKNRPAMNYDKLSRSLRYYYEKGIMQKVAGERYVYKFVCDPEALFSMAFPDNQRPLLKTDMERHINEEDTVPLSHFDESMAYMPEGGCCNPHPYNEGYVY
# Method in brief: as §1
sequence,measurement,setting,value
TCCCAT,binding signal,FLI1,"1.36 fold enrichment (6-mer frequency, TF over GST control)"
same,binding signal,ELK1,"1.37 fold enrichment (6-mer frequency, TF over GST control)"
same,binding signal,GABPA,"1.51 fold enrichment (6-mer frequency, TF over GST control)"
same,binding signal,ERG,"1.45 fold enrichment (6-mer frequency, TF over GST control)"
same,binding signal,ELF1,"1.44 fold enrichment (6-mer frequency, TF over GST control)"
same,binding signal,EHF,"1.43 fold enrichment (6-mer frequency, TF over GST control)"
same,binding signal,SPI1,"1.28 fold enrichment (6-mer frequency, TF over GST control)"
same,binding signal,SPIB,"1.48 fold enrichment (6-mer frequency, TF over GST control)"
same,binding signal,ELK3,"1.47 fold enrichment (6-mer frequency, TF over GST control)"
same,binding signal,FEV,"1.32 fold enrichment (6-mer frequency, TF over GST control)"
same,binding signal,ETV5,"1.34 fold enrichment (6-mer frequency, TF over GST control)"
same,binding signal,HSF1,"1.21 fold enrichment (6-mer frequency, TF over GST control)"
same,binding signal,SPIC,"1.45 fold enrichment (6-mer frequency, TF over GST control)"
same,binding signal,ELF4,"1.29 fold enrichment (6-mer frequency, TF over GST control)"
same,binding signal,ELK4,"1.27 fold enrichment (6-mer frequency, TF over GST control)"
same,binding signal,ETV2,"1.41 fold enrichment (6-mer frequency, TF over GST control)"
same,binding signal,ELF3,"1.44 fold enrichment (6-mer frequency, TF over GST control)"
same,binding signal,CRX,"1.43 fold enrichment (6-mer frequency, TF over GST control)"
same,binding signal,ETV1,"1.37 fold enrichment (6-mer frequency, TF over GST control)"
